Measured values published in PubChem BioAssay.
The source made the active and inactive calls.

Assays:
[1] = optical density shifts of acrAB sulA E. coli – strain DRC41, OD650, 48 h, E. coli filamentation inducer project, primary screen (AID 1152); conditions: higher = more signal, called active from +8 up or from −8 down;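 further: E. coli MC1000 strain DRC41 lacking acrAB efflux pump and sulA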
[2] = probe aLefty1 binding on compound microarray – biochemical, small-molecule microarray, 635/667 nm fluorescence, primary screen (AID 1153); conditions: higher = more signal;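 further: score merges spot fluorescence with signal-to-noise ratio from the scanned slide images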
[3] = plasmodial surface anion channel blockers, osmotic lysis – cell-based, P. falciparum Indochina, OD700, 1 h, primary screen (AID 1154); conditions: P. falciparum Indochina infected RBC osmotic lysis, higher = more signal, called active from +8 up or from −8 down
[4] = plasmodial surface anion channel blockers, osmotic lysis – cell-based, P. falciparum Indochina, OD700, 2 h, primary screen (AID 1155);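 further: lysis reports solute entry through the parasite surface anion channel PSAC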; conditions: P. falciparum Indochina infected erythrocytes, higher = more signal, called active from +8 up or from −8 down
[5] = changes in parasitized red cell lysis, either direction – P. falciparum Indochina, OD700, 3 h, PSAC antagonist project, primary screen (AID 1156); conditions: P. falciparum-infected erythrocytes, osmotic lysis, higher = more signal, called active from +8 up or from −8 down
[6] = plasmodial surface anion channel blockers, osmotic lysis – cell-based, P. falciparum Indochina, OD700, 18 h, primary screen (AID 1157); conditions: P. falciparum Indochina infected erythrocytes, osmotic lysis OD700, 18 h; higher = more signal, called active from +8 up or from −8 down
[7] = S6 kinase pathway phospho-S6 level changes – cell-based, A549, cytoblot, luminescence, serum-stimulated, primary screen (AID 1158); conditions: 5 h, higher = more signal;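 further: serum-stimulated A549 lung adenocarcinoma cells; signal is phosphorylated S6 detected by cytoblot immunostaining with HRP secondary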
[8] = biological target: NADPH oxidase 2 (Homo sapiens) (UniProt P04839); test: compounds shifting NOX2 Amplex Red fluorescence – cell-based, HEK293-NOX2, PMA-stimulated, NOX inhibitor project, primary screen (AID 1159); conditions: 45 min, higher = more signal, called active from +8 up or from −8 down; further: test concentration not given here
[9] = biological target: NADPH oxidase 4 (Homo sapiens) (UniProt Q9NPH5); test: compounds shifting NOX4 Amplex Red fluorescence – cell-based, HEK293-NOX4, tetracycline-induced, NOX inhibitor project, primary screen (AID 1160); conditions: HEK293-NOX4, Amplex Red H2O2 fluorescence, 45 min; higher = more signal, called active from +8 up or from −8 down
[10] = biological target: NADPH oxidase 5 (Homo sapiens) (UniProt Q96PH1); test: compounds shifting NOX5 Amplex Red fluorescence – cell-based, HEK293-NOX5, NOX inhibitor project, primary screen (AID 1161); conditions: HEK293-NOX5, ionomycin, 45 min, higher = more signal
[11] = compound effects on lung adenocarcinoma cell viability – A549, calcein-AM fluorescence, 48 h, basal, profiling panel (AID 1162); conditions: higher = more signal; further: test concentration not given here
[12] = compound effects on differentiated 3T3-L1 adipocyte viability – cell-based, 3T3-L1 adipocytes, calcein-AM fluorescence, 48 h, basal, profiling panel (AID 1163); conditions: 3T3-L1 adipocytes viability, higher = more signal; further: test concentration not given here
[13] = compound effects on hepatocellular carcinoma cell viability – HepG2, calcein-AM fluorescence, 48 h, basal, profiling panel (AID 1164); conditions: higher = more signal; further: test concentration not given here
[14] = compound effects on multiple myeloma cell viability – MM1S, calcein-AM fluorescence, 48 h, basal, profiling panel (AID 1165); conditions: higher = more signal; further: test concentration not given here
[15] = calcein-AM signal in unstimulated myeloma cells – cell-based, calcein-AM fluorescence, 48 h, PK04 Diversity Set, profiling panel (AID 1166); conditions: RPMI8226 myeloma viability, higher = more signal;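 further: cells grown under basal conditions without added stimulus; test concentration not given here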
[16] = JC-1 mitochondrial signal, unstimulated HepG2 cells – cell-based, JC-1 fluorescence, 24 h, 100 nL compound, profiling panel (AID 1167); conditions: HepG2 mitochondrial potential, higher = more signal; further: test concentration not given here
[17] = JC-1 mitochondrial signal, unstimulated adipocytes – cell-based, JC-1 fluorescence, 3T3-L1 adipocytes, 24 h, 100 nL compound, profiling panel (AID 1168); conditions: JC-1 mitochondrial fluorescence, higher = more signal, called active from +8 up or from −8 down; further: test concentration not given here
[18] = JC-1 mitochondrial signal, unstimulated myeloma cells – cell-based, JC-1 fluorescence, RPMI8226, 24 h, 100 nL compound, profiling panel (AID 1169); conditions: JC-1 mitochondrial potential fluorescence, higher = more signal; further: test concentration not given here
[19] = JC-1 mitochondrial signal, unstimulated MM1S myeloma – cell-based, JC-1 fluorescence, 24 h, 100 nL compound, profiling panel (AID 1170); conditions: MM1S mitochondrial potential, higher = more signal; further: test concentration not given here
[20] = resazurin metabolic signal in A549 cells – cell-based, resazurin fluorescence, 24 h, PK04 Diversity Set, profiling panel (AID 1171); conditions: A549 viability, higher = more signal, called active from +8 up or from −8 down; further: test concentration not given here

Chain of NADPH oxidase 2 (Homo sapiens) (P04839 whole entry, looked up): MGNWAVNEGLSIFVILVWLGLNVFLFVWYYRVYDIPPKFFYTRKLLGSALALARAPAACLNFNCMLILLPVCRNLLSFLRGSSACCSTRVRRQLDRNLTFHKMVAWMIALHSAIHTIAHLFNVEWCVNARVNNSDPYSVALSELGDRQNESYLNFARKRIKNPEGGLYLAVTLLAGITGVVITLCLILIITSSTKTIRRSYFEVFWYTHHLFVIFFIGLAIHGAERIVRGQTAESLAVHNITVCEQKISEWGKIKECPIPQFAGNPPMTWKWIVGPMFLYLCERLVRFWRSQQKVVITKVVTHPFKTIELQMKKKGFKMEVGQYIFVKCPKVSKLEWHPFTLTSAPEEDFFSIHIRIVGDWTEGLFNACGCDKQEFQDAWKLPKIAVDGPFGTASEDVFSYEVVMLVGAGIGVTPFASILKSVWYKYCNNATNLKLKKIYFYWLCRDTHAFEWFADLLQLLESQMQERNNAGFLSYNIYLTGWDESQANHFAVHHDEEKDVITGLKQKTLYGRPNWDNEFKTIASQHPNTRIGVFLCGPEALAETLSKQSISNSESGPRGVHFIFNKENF
Chain of NADPH oxidase 4 (Homo sapiens) (Q9NPH5 whole entry, looked up): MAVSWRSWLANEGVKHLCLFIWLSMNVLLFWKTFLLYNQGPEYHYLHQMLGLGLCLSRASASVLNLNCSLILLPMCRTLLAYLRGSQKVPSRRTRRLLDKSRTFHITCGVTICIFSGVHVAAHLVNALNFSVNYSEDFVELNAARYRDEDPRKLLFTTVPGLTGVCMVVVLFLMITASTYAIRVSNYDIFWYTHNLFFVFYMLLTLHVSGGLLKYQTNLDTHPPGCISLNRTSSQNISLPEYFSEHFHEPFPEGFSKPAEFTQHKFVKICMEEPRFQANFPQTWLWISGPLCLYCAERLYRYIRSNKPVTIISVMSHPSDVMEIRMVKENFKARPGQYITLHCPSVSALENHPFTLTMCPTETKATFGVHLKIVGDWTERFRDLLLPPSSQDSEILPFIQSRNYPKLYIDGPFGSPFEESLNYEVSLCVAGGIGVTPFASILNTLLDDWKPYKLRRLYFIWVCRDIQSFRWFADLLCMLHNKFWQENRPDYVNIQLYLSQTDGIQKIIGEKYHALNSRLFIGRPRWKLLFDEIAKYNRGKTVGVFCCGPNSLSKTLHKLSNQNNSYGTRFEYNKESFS
Chain of NADPH oxidase 5 (Homo sapiens) (Q96PH1 whole entry, looked up): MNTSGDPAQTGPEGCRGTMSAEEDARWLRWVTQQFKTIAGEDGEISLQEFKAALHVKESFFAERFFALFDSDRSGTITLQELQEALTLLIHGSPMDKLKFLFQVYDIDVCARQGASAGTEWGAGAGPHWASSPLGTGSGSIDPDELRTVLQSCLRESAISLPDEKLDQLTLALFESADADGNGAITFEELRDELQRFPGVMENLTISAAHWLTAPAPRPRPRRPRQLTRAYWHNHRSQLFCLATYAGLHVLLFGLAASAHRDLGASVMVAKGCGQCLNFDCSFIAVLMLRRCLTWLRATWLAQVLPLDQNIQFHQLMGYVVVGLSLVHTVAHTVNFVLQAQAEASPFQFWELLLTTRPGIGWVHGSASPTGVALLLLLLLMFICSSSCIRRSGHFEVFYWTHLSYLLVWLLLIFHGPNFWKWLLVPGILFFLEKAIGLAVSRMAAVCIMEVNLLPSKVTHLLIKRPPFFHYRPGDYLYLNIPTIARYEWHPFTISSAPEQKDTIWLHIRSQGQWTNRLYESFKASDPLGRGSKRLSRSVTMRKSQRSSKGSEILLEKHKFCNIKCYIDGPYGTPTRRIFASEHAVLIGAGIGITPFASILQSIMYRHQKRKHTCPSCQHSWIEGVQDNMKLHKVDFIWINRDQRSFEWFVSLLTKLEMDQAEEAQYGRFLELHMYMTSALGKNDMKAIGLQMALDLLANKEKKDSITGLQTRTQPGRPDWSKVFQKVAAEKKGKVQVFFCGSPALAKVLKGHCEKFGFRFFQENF

Structure (SMILES) | z-score [1] | composite z-score [2] | z-score [3] | z-score [4] | z-score [5] | z-score [6] | z-score [7] | z-score [8] | z-score [9] | z-score [10] | z-score [11] | z-score [12] | z-score [13] | z-score [14] | z-score [15] | z-score [16] | z-score [17] | z-score [18] | z-score [19] | z-score [20]
O=C1NC(=O)C2C1C=CC(C(O)c1ccc(I)cc1)N2Nc1ccc(Cl)cc1Cl (stereo not given) | -0.971 (inactive) | 0.618 | 5.17 (inactive) | 0.872 (inactive) | -1.72 (inactive) | -1.16 (inactive) | 1.22 | -0.204 (inactive) | -4.36 (inactive) | -0.634 | -0.519 | 0.53 | -0.363 | -3.83 | -4.06 | -2.51 | -1.25 (inactive) | -0.984 | -1.09 | -1.59 (inactive)
O=C(NC1CC1)[C@@H]1c2ccccc2C(=O)N(C2Cc3ccccc3C2)[C@H]1c1ccc(CO)cc1 | 0.412 (inactive) | -0.0377 | 2.06 (inactive) | 0.208 (inactive) | 0.531 (inactive) | -0.112 (inactive) | -0.153 | 0.0375 (inactive) | 0.108 (inactive) | -0.717 | 0.201 | 0.526 | 0.116 | 0.62 | -0.987 | 2.96 | 0.832 (inactive) | 0.0519 | 0.339 | 0.888 (inactive)
Cc1ccc(/C=C/C=O)cc1 | 1.24 (inactive) | -0.22 | 0.248 (inactive) | 0.0672 (inactive) | -0.0637 (inactive) | 0.0324 (inactive) | -0.139 | -0.225 (inactive) | -0.104 (inactive) | 1.17 | 0.572 | -0.106 | 0.935 | 0.858 | 0.532 | 1.34 | -0.111 (inactive) | -0.758 | 0.427 | -0.64 (inactive)
COc1ccc(CCNC(=O)[C@@]2(c3ccc([N+](=O)[O-])cc3)CC(=O)N(CC34CC5CC(CC(C5)C3)C4)[C@@H]2c2ccc(CO)cc2I)cc1 | 0.655 (inactive) | -0.223 | 16.3 (active) | 3.25 (inactive) | 3.61 (inactive) | 0.838 (inactive) | 3.37 | 0.675 (inactive) | -4.2 (inactive) | -3.66 | -0.68 | 0.475 | -1.36 | -2.44 | -3.68 | 2 | 0.1 (inactive) | -0.973 | -0.571 | -2.16 (inactive)
CC1CC/C=C\[C@H]2OC34C=CCN(Cc5ccccc5)C(=O)[C@H]3N(C(C)CO)C(=O)[C@@H]4C2C(=O)O1 (stereo not given in full) | 0.537 (inactive) | -0.0984 | 0.16 (inactive) | 0.365 (inactive) | 1.8 (inactive) | 0.425 (inactive) | -0.0395 | 0.799 (inactive) | -0.657 (inactive) | 1.27 | 0.278 | -0.979 | 0.679 | 0.998 | -0.182 | 0.554 | 0.219 (inactive) | 1.11 | 0.741 | 0.418 (inactive)
C=CCC(OC(C)=O)[C@@H]1[C@@H](N(Cc2cc3ccccc3o2)C(=O)Cc2ccc(OC)cc2)c2cc(OCCCO)ccc2N1C(=O)c1ccc2ccccc2c1 (stereo not given in full) | -0.829 (inactive) | -0.0252 | 2.31 (inactive) | -0.0382 (inactive) | 1.17 (inactive) | -0.0343 (inactive) | 0.559 | -1.16 (inactive) | -1.26 (inactive) | 1.14 | 0.0348 | 0.25 | 0.663 | 0.817 | -0.668 | 1.4 | -0.38 (inactive) | -0.0277 | 1.11 | -1.34 (inactive)
COC(=O)[C@@]1(Cc2ccc(OC)cc2)[C@H]2c3cc(C(=O)N4CCCC4)n(CCSCCO)c3C[C@H]2CN1C(=O)c1ccccc1 | -1.34 (inactive) | 0.399 | 2.07 (inactive) | 0.142 (inactive) | -0.0464 (inactive) | 0.667 (inactive) | -0.0335 | 0.354 (inactive) | -1.04 (inactive) | -0.201 | -0.35 | 0.319 | -0.814 | -2.68 | -0.804 | 1.5 | -1.29 (inactive) | -0.689 | 0.168 | 1.57 (inactive)
COCC(=C=CC[C@@H](O)c1ccc(OCCO)cc1)C[C@@H](O)c1ccccn1 | -0.125 (inactive) | -0.0061 | 6.36 (inactive) | 0.848 (inactive) | -0.315 (inactive) | 0.429 (inactive) | -0.577 | -0.0904 (inactive) | 0.654 (inactive) | 0.177 | -0.583 | -0.936 | -0.239 | -0.149 | -0.349 | -0.964 | -0.522 (inactive) | 0.375 | -0.719 | 0.192 (inactive)
CC(=O)NCCCC[C@@H]1NC(=O)[C@H]2C[C@@H](C(=O)O)[C@@H](c3ccc(O)cc3)N2C1=O | -0.73 (inactive) | 0.249 | 2.25 (inactive) | 2.24 (inactive) | -0.368 (inactive) | 0.912 (inactive) | -1.14 | 1.61 (inactive) | 0.625 (inactive) | 1.64 | -0.199 | 0.766 | -0.14 | -2.18 | -1.3 | 0.237 | 0.328 (inactive) | -0.621 | -1.55 | 0.273 (inactive)
